Measured values published in PubChem BioAssay (NCI).
Compounds without any hit were thinned out: in the full panel of roughly 79,000, 15% have a hit. The source made the active and inactive calls. No stated cut-off is given here; in the data, active means growth inhibition above about 70%; inactive means the rest.

Assays:
[1] = NCI Yeast Anticancer Drug Screen. Data for the wt1 strain (AID 149);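 further: 0% = growth of vehicle-treated wt1 cultures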; conditions: S. cerevisiae wt1 strain (SPY 50644) growth inhibition, hits give high values
Method in brief: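 wt1 strain grown with compound or vehicle; inhibition taken from the growth difference.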

[2] = NCI Yeast Anticancer Drug Screen. Data for the mgt1 strain (AID 153); conditions: S. cerevisiae mgt1 mutant growth inhibition, hits give high values
Method in brief: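 mgt1 yeast grown with test compound; read-out is growth inhibition versus vehicle-treated cultures.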

[3] = NCI Yeast Anticancer Drug Screen. Data for the rad50 strain (AID 155);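 further: 0% = growth of vehicle-only cultures of the same strain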; conditions: S. cerevisiae rad50 strain growth inhibition, hits give high values
Method in brief: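 DNA repair mutant yeast, compound exposure, growth read-out; inhibition is taken relative to vehicle.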

[4] = NCI Yeast Anticancer Drug Screen. Data for the mec2-1 strain (AID 157); conditions: S. cerevisiae mec2-1 strain, hits give high values
Method in brief: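 Yeast mec2-1 mutant treated with compound. Readout: growth inhibition vs vehicle controls.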

[5] = NCI Yeast Anticancer Drug Screen. Data for the sgs1 mgt1 strain (AID 161);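 further: 0% = growth of cultures given vehicle only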; conditions: S. cerevisiae sgs1 mgt1 strain, hits give high values
Method in brief: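 Mutant yeast exposed to compound; growth scored against vehicle-only wells.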

[6] = NCI Yeast Anticancer Drug Screen. Data for the CLN2oe strain (AID 163);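 further: 0% = growth of vehicle-only control cultures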; conditions: S. cerevisiae CLN2oe strain, hits give high values
Method in brief: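 Read-out: yeast growth inhibition, expressed relative to vehicle-only controls. The strain bears an engineered cell-cycle alteration.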

[7] = NCI Yeast Anticancer Drug Screen. Data for the cln2 rad14 strain (AID 165);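 further: 0% = growth equal to vehicle treated cultures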; conditions: S. cerevisiae cln2 rad14 strain, hits give high values
Method in brief: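 cln2 rad14 yeast strain; compound exposure; growth inhibition read vs vehicle controls.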

[8] = NCI Yeast Anticancer Drug Screen. Data for the bub3 strain (AID 167); conditions: S. cerevisiae bub3 mutant strain, hits give high values
Method in brief: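 In this screen, a yeast mutant lacking normal mitotic checkpoint function is challenged with compound. Relative growth versus vehicle gives the inhibition value.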

[9] = NCI Yeast Anticancer Drug Screen. Data for the wt2 strain (AID 169);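 further: 0% = growth of vehicle-treated yeast cultures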; conditions: S. cerevisiae wt2 strain growth inhibition, hits give high values
Method in brief: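 Read-out: growth inhibition versus vehicle-treated control cultures after compound exposure of the yeast strain.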

[10] = NCI Yeast Anticancer Drug Screen. Data for the mlh1 strain (AID 171);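 further: 0% = growth of vehicle-treated control cultures of the same strain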; conditions: S. cerevisiae mlh1 strain growth inhibition, hits give high values
Method in brief: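 Read-out: growth inhibition versus vehicle controls. Strain: engineered yeast with a defined DNA repair or cell cycle defect, compound-treated.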

[11] = NCI Yeast Anticancer Drug Screen. Data for the sgs1 strain (AID 173);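 further: 0% = growth of vehicle-only control cultures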; conditions: S. cerevisiae sgs1 mutant, hits give high values
Method in brief: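 Read-out: yeast growth inhibition relative to vehicle controls, following compound exposure of a strain with a defined DNA repair/cell cycle alteration.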

[12] = NCI Yeast Anticancer Drug Screen. Data for the mlh1 rad18 strain (AID 175); conditions: S. cerevisiae mlh1 rad18 strain growth inhibition, hits give high values
Method in brief: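 Yeast w/ defined DNA-repair lesions; compound exposure; growth vs vehicle controls → % inhibition.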

[13] = NCI Yeast Anticancer Drug Screen. Data for the rad18 strain (AID 177); conditions: S. cerevisiae rad18 mutant growth inhibition, hits give high values
Method in brief: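 Readout: growth inhibition vs vehicle controls. Cells: genetically altered yeast strain, DNA repair defect.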

[14] = NCI Yeast Anticancer Drug Screen. Data for the rad52 strain (AID 147);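 further: 0% = growth of vehicle-treated control cultures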; conditions: S. cerevisiae rad52 mutant growth inhibition, hits give high values
Method in brief: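 Read-out: growth inhibition versus vehicle-treated controls. Cells were a DNA repair-deficient yeast strain treated with compounds.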

[15] = NCI Yeast Anticancer Drug Screen. Data for the rad50EPP+ strain (AID 151);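 further: 0% = growth of vehicle-treated control cultures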; conditions: S. cerevisiae rad50 mutant strain, hits give high values
Method in brief: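 Growth inhibition read against vehicle controls in rad50EPP+ yeast, a strain altered in DNA damage repair, after compound exposure.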

[16] = NCI Yeast Anticancer Drug Screen. Data for the rad14 strain (AID 159);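 further: 0% = growth of vehicle-treated control cultures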; conditions: S. cerevisiae rad14 strain growth inhibition, hits give high values
Method in brief: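 DNA repair-defective yeast, compound-exposed; % growth inhibition derived by comparison with vehicle-treated controls.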

[17] = at 5.0 µM (retest, dose inferred, filed as 0.5)
[18] = at 50.0 µM (retest, dose inferred, filed as 5.0)

Measured: growth inhibition

CCOC(=O)/C(=C/c1cccc(Cl)c1)N(CC)CC
inactive: [1]; at 1.2 µM 8% | [1]; at 3.7 µM 13% | [1]; at 11.0 µM 22% | [1]; at 33.0 µM 43% | [2]; at 1.2 µM 8% | [2]; at 3.7 µM 9% | [2]; at 11.0 µM 27% | [2]; at 33.0 µM 51% | [3]; at 1.2 µM -1% | [3]; at 3.7 µM 5% | [3]; [17] 17% | [3]; at 11.0 µM 6% | [3]; at 33.0 µM 39% | [4]; at 1.2 µM 6% | [4]; at 3.7 µM 2% | [4]; [17] -22% | [4]; at 11.0 µM 7% | [4]; at 33.0 µM 46% | [5]; [17] 10% | [6]; at 1.2 µM 8% | [6]; at 3.7 µM -9% | [6]; at 11.0 µM 20% | [6]; at 33.0 µM 45% | [7]; [17] 43% | [8]; at 1.2 µM 30% | [8]; at 3.7 µM 18% | [8]; [17] 17% | [8]; at 11.0 µM 24% | [8]; at 33.0 µM 55% | [9]; at 1.2 µM 5% | [9]; at 3.7 µM 11% | [9]; at 11.0 µM 13% | [9]; at 33.0 µM 40% | [10]; at 1.2 µM 18% | [10]; at 3.7 µM 13% | [10]; at 11.0 µM 7% | [10]; at 33.0 µM 48% | [11]; at 1.2 µM 26% | [11]; at 3.7 µM 30% | [11]; at 11.0 µM 41% | [11]; at 33.0 µM 62% | [12]; [17] -9% | [13]; at 1.2 µM 13% | [13]; at 3.7 µM 14% | [13]; at 11.0 µM 17% | [13]; at 33.0 µM 35%
active: [1]; at 100.0 µM 96% | [2]; at 100.0 µM 93% | [3]; [18] 75% | [3]; at 50.0 µM 77.4% | [3]; at 100.0 µM 95% | [4]; [18] 86% | [4]; at 50.0 µM 78.5% | [4]; at 100.0 µM 95% | [5]; [18] 90% | [5]; at 50.0 µM 83% | [6]; at 100.0 µM 96% | [7]; [18] 94% | [7]; at 50.0 µM 87.5% | [8]; [18] 90% | [8]; at 50.0 µM 83.5% | [8]; at 100.0 µM 96% | [9]; at 100.0 µM 97% | [10]; at 100.0 µM 91% | [11]; at 100.0 µM 96% | [12]; [18] 83% | [12]; at 50.0 µM 78.2% | [13]; at 100.0 µM 95%

CCCCCCCCN1COCC(COc2ccccc2C)OC1 (stereo unspecified)
inactive: [14]; at 1.2 µM -3% | [14]; at 3.7 µM 0% | [14]; at 11.0 µM 1% | [14]; at 33.0 µM 13% | [15]; at 1.2 µM -7% | [15]; at 3.7 µM -4% | [15]; at 11.0 µM -2% | [15]; at 33.0 µM 11% | [15]; at 100.0 µM 18% | [2]; at 1.2 µM -1% | [2]; at 3.7 µM -2% | [2]; at 11.0 µM 0% | [2]; at 33.0 µM 5% | [4]; at 1.2 µM -4% | [4]; at 3.7 µM -4% | [4]; [17] 3% | [4]; at 11.0 µM -6% | [4]; at 33.0 µM 2% | [4]; [18] -7% | [5]; [17] -1% | [5]; [18] 1% | [6]; at 1.2 µM -4% | [6]; at 3.7 µM 0% | [6]; at 11.0 µM -58% | [6]; at 33.0 µM 9% | [7]; [17] 20% | [7]; [18] 44% | [7]; at 50.0 µM 55.2% | [8]; at 1.2 µM -9% | [8]; at 3.7 µM -7% | [8]; [17] -25% | [8]; at 11.0 µM 5% | [8]; at 33.0 µM 15% | [8]; [18] 1% | [9]; at 1.2 µM -1% | [9]; at 3.7 µM 0% | [9]; at 11.0 µM 0% | [9]; at 33.0 µM 13% | [10]; at 1.2 µM -1% | [10]; at 3.7 µM 0% | [10]; at 11.0 µM 0% | [10]; at 33.0 µM -17% | [11]; at 1.2 µM -3% | [11]; at 3.7 µM -2% | [11]; at 11.0 µM 0% | [11]; at 33.0 µM 22% | [12]; [17] -8% | [12]; [18] -2% | [13]; at 1.2 µM -15% | [13]; at 3.7 µM -4% | [13]; at 11.0 µM 4% | [13]; at 33.0 µM 11%
active: [14]; at 100.0 µM 99% | [2]; at 100.0 µM 99% | [4]; at 50.0 µM 85.3% | [4]; at 100.0 µM 99% | [5]; at 50.0 µM 93.3% | [6]; at 100.0 µM 99% | [8]; at 50.0 µM 76.5% | [8]; at 100.0 µM 98% | [9]; at 100.0 µM 99% | [10]; at 100.0 µM 99% | [11]; at 100.0 µM 99% | [12]; at 50.0 µM 95% | [13]; at 100.0 µM 99%

CC(=O)CC(c1ccccc1)c1c(O)c2ccccc2oc1=O (stereo unspecified)
active: [2]; at 100.0 µM 83% | [3]; [17] 70% | [3]; [18] 95% | [3]; at 100.0 µM 76% | [4]; [18] 97% | [5]; [18] 89% | [6]; at 100.0 µM 70% | [7]; [18] 90% | [8]; [18] 86% | [8]; at 100.0 µM 79% | [9]; at 100.0 µM 77% | [10]; at 100.0 µM 85% | [12]; [18] 99% | [13]; at 100.0 µM 78%
inactive: [1]; at 1.2 µM -10% | [1]; at 3.7 µM -10% | [1]; at 11.0 µM -12% | [1]; at 33.0 µM 10% | [1]; at 100.0 µM 64% | [15]; at 1.2 µM 15% | [15]; at 3.7 µM 4% | [15]; at 11.0 µM -3% | [15]; at 33.0 µM -4% | [15]; at 100.0 µM -16% | [2]; at 1.2 µM 13% | [2]; at 3.7 µM 4% | [2]; at 11.0 µM 14% | [2]; at 33.0 µM 44% | [3]; at 1.2 µM 6% | [3]; at 3.7 µM 5% | [3]; at 11.0 µM 6% | [3]; at 33.0 µM 20% | [3]; at 50.0 µM 46.8% | [4]; at 1.2 µM -9% | [4]; at 3.7 µM -9% | [4]; [17] 61% | [4]; at 11.0 µM -4% | [4]; at 33.0 µM 12% | [4]; at 50.0 µM 31.5% | [4]; at 100.0 µM 67% | [16]; at 1.2 µM -4% | [16]; at 3.7 µM 0% | [16]; at 11.0 µM -8% | [16]; at 33.0 µM 19% | [16]; at 100.0 µM 68% | [5]; [17] -1% | [5]; at 50.0 µM 55.4% | [6]; at 1.2 µM 17% | [6]; at 3.7 µM 22% | [6]; at 11.0 µM 6% | [6]; at 33.0 µM 39% | [7]; [17] 22% | [7]; at 50.0 µM 54.6% | [8]; at 1.2 µM 11% | [8]; at 3.7 µM 13% | [8]; [17] 29% | [8]; at 11.0 µM 14% | [8]; at 33.0 µM 45% | [8]; at 50.0 µM 62.1% | [9]; at 1.2 µM -20% | [9]; at 3.7 µM -9% | [9]; at 11.0 µM -13% | [9]; at 33.0 µM 11% | [10]; at 1.2 µM -15% | [10]; at 3.7 µM -3% | [10]; at 11.0 µM 3% | [10]; at 33.0 µM 43% | [12]; [17] 32% | [12]; at 50.0 µM 44.5% | [13]; at 1.2 µM -12% | [13]; at 3.7 µM 1% | [13]; at 11.0 µM 11% | [13]; at 33.0 µM 27%
